Results taken from PubChem BioAssay (NCI).
The panel holds about 83,000 compounds, 20% with a hit somewhere; the sample as a whole holds those more often.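 A percent growth of 40 corresponds to 60% growth inhibition; 0 means no net growth; -100 means all cells died. Active threshold: below 10.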 Unmarked numbers belong to inactive results. The source made the active and inactive calls.

Tests used:
Assay in all cases: NCI-60 one-dose screen, 48 h (100 = growth as untreated, 0 = no growth, -100 = all killed)
Conditions in all cases: 10 µM unless noted
NCI-H23 lung = system: NCI-H23 lung
NCI-H226 lung = system: NCI-H226 lung
NCI-H322M lung = system: NCI-H322M lung
HOP-62 NSCLC = system: HOP-62 NSCLC
NCI-H460 lung = system: NCI-H460 lung
HOP-92 NSCLC = system: HOP-92 NSCLC
NCI-H522 lung = system: NCI-H522 lung
A549/ATCC NSCLC = system: A549/ATCC NSCLC
786-0 renal = system: 786-0 renal
COLO 205 colon = system: COLO 205 colon
DU-145 prostate = system: DU-145 prostate
MALME-3M melanoma = system: MALME-3M melanoma
MDA-MB-231 breast = system: MDA-MB-231 breast
SF-268 CNS = system: SF-268 CNS
SF-295 CNS = system: SF-295 CNS
SF-539 CNS = system: SF-539 CNS
UACC-257 melanoma = system: UACC-257 melanoma
M14 melanoma = system: M14 melanoma
RXF 393 renal = system: RXF 393 renal
K-562 leukemia = system: K-562 leukemia

| Compound | growth (NCI-H23 lung) [%] | growth (NCI-H226 lung) [%] | growth (NCI-H322M lung) [%] | growth (HOP-62 NSCLC) | growth (NCI-H460 lung) [%] | growth (HOP-92 NSCLC) | growth (NCI-H522 lung) | growth (A549/ATCC NSCLC) [%] | growth (786-0 renal) | growth (COLO 205 colon) [%] | growth (DU-145 prostate) [%] | growth (MALME-3M melanoma) | growth (MDA-MB-231 breast) | growth (SF-268 CNS) [%] | growth (SF-295 CNS) | growth (SF-539 CNS) [%] | growth (UACC-257 melanoma) | growth (M14 melanoma) [%] | growth (RXF 393 renal) [%] | growth (K-562 leukemia) |
| --- | --- | --- | --- | --- | --- | --- | --- | --- | --- | --- | --- | --- | --- | --- | --- | --- | --- | --- | --- | --- |
| CC(C)Cc1ccc(C(C)C(=O)NCc2ccc(Cn3c(=O)sn(-c4ccc(Cl)cc4)c3=O)cc2)cc1 (centres undefined) | 85.6 | 82.6 | 90.2 | 85.7% | 61.1 | 75.7% | 91.9% | 75.4 | 85.3% | 74 | 84.4 | 79.2% | 66.1% | 79.9 | 80.9% | 63 | 81.1% | 84.7 |  |  |
| O=C(Nc1sc2c(c1C(=O)O)CCCC2)c1cccc(C(F)(F)F)c1 | 90.1 | 103 | 95 | 104% | 78.5 | 79.2% | 78.7% | 85.3 | 94% | 113 | 94.2 | 99.9% | 94% | 94.9 | 85.1% | 93.4 | 80.7% | 98.8 |  |  |
| CCOC(=O)Oc1c(OC)cc(C(=O)O[C@@H]2C[C@@H]3CN4CCc5c([nH]c6cc(OC)ccc56)[C@H]4C[C@@H]3[C@H](C(=O)OC)[C@H]2OC)cc1OC | 74.9 | 102 | 102 | 97.9% | 40.9 | 19% | 73.8% | 41.8 | 78.7% | 88.9 | 81.5 | 58.9% | 43.2% | 75.2 | 74.3% | 79.9 | 94% |  | 89.8 |  |
| CC(=O)OCCCCCNc1ccccc1 | 101 | 104 | 106 | 102% | 118 | 109% | 95.1% | 101 | 101% | 107 | 106 | 103% | 98% | 99.4 | 110% | 94.2 | 110% | 113 | 123 |  |
| Cc1ccccc1-c1cc(Cc2ccc(F)cc2)c(=O)[nH]n1 | 98.3 | 105 | 94.3 | 95% | 107 | 99.8% | 95.1% | 33.4 | 111% | 108 | 130 | 88% | 109% | 94.6 | 123% | 94.2 | 137% | 118 |  | 84.8% |
| CN1CCN(c2ccc(NC3=C(Cl)C(=O)c4ncccc4C3=O)cc2C#N)CC1 | 51 | 94 | 103 | 103% | 94.8 | -61.4% (active) | -56.9% (active) |  | 85.5% | 57.6 | 86.9 | -69.4% (active) | -4.9% (active) | 85.3 | 115% | 91.6 | -46.5% (active) | 54 |  | 2.83% (active) |
| O=C(N/N=C/c1cccc(O)c1)c1ccccc1Nc1cccc(C(F)(F)F)c1 | 96.4 | 76.7 | 77.9 | 73% | 102 | 63% | 90.3% | 29.1 | 43.5% | 117 | 88.7 | 76.3% | 73.8% | 69.5 | 52.2% | 103 | 64.9% | 58.8 |  |  |
| COc1ccc(-c2cnnc3c(-c4cccc(C(F)(F)F)c4)cnn23)cc1 | 70.4 | 60.9 | 45.7 | 3.24% (active) | 36 | 52.7% | 27.5% |  | 7.61% (active) | 135 | 57.8 | 24.1% | 72.9% | 30.1 | -5.8% (active) | 15.9 | 44% | 78.7 |  | 86.3% |
| COc1ccccc1/C=N/NC1=NC2C(N1)N(C)C(=O)N2C (centres undefined) | 100 | 90.4 | 95.5 | 92% | 102 | 93.5% | 103% |  | 102% | 101 | 112 | 93.6% | 99.8% | 101 | 104% | 97.6 | 98.3% |  |  | 99.5% |
| COc1ccc(C2CC(n3nnnc3-c3ccccc3)=NN2)cc1 (centres undefined) | 82 | 75.1 | 69.9 | 78.4% | 71.2 | 80.1% | 47.1% | 60.2 |  | 91.8 | 70.5 | 73.9% | 40.2% | 75.4 | 27.2% | 37.9 | 101% | 35.4 | 102 | 15.6% |
| COc1ccc(-c2c[nH]c(C(=O)O)c2-c2cc(OC)c3c(c2OC)OCO3)cc1 | 98.9 | 95.3 | 95 | 95.6% | 102 | 110% | 97% |  | 104% | 102 | 112 | 96.1% | 105% | 99.7 | 103% | 97.4 | 98.7% | 98.9 |  | 108% |
| CN(Cc1ccccc1)c1nc(Cl)c(C2CC(c3ccc(Cl)cc3)=Cc3[nH][nH]c(=O)c32)s1 (centres undefined) | 98.3 | 97.1 | 110 | 101% | 92.7 | 102% | 89.7% |  | 89.4% | 124 | 104 | 104% | 113% | 92.1 | 90.2% | 88.1 | 102% | 107 |  | 42.5% |
| N#Cc1ccc(-c2ccc3c(c2)NC(=O)/C3=C\c2ccc[nH]2)cc1 | 36.4 | 58.1 | 70 | 84.4% | 76.2 | 36.4% | 81.8% |  | 105% | 93.9 | 106 | 98% | 45.9% | 96.6 | 95.7% | 101 | 112% | 102 | 67.3 | 105% |
| O=c1[nH]c2c(s1)CCCC2CN1CCCCC1 (centres undefined) | 96.5 | 95.1 | 112 | 83.7% | 106 | 104% | 89.5% | 80.4 | 96.2% | 98.4 | 109 | 107% | 133% | 98.7 | 104% | 105 | 92% | 90.6 |  |  |
| COc1cc2nc(-c3ccc(C#N)cc3)[nH]c(=O)c2cc1OC | 104 | 91.4 | 211 | 92.8% | 105 | 127% | 104% | 15.5 | 61.3% | 132 | 105 | 263% | 94% | 100 | 95.9% | 101 | -1.56% (active) | 87.7 |  |  |
| CCC(C)C(N)C(=O)NNc1n[nH]c(=S)n1N (centres undefined) | 102 | 101 | 105 | 105% | 103 | 97.6% | 89% |  | 102% | 116 | 109 | 101% | 101% | 98.2 | 103% | 94.7 | 99.4% | 100 |  | 102% |
| O=c1nc2n(nc1/C=C/c1ccco1)CC(c1ccc(Cl)cc1)=NN2 | 93 | 100 | 84.2 | 82.9% | 108 | 87.6% | 79.4% |  | 95.7% | 110 | 115 | 92% | 117% | 109 | 97.9% | 104 | 104% | 104 |  | 53.6% |
